# Laboratory results published in article PMC10668032, “Altered binding affinity of SIX1-Q177R correlates with enhanced WNT5A and WNT pathway effector expression in Wilms tumor”.
# Over roughly 33,000 sequences, “e-score” has its median near -0.05; the highest 2% begin near 0.38. This is one part of a sample in which the highest values are shown more often than they occur.
# Molecular target: T1, SIX1-Q177R homeodomain (human, UniProt Q15475 108-198, Q177R)
# T1 sequence: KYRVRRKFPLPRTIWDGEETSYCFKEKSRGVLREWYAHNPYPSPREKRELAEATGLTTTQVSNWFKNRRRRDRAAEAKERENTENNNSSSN
# Experiment: universal protein binding microarray; Universal all-10-mer PBM (8x60K, AMADID 030236), 300 nM GST-tagged protein, Alexa Fluor 488 anti-GST; buffer, salt, pH and temperature not stated (as in Berger); high values mean tight binding
# Settings: protein: ivt; tags: N-terminal GST; dsDNA, one strand shown
# How it was run: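 After in vitro transcription/translation, GST-tagged homeodomains were quantified against a recombinant GST standard curve by anti-GST western blot. They were then placed in duplicate at 300 nM final concentration on universal 'all 10-mer' protein binding microarrays of 8×60K format.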
row,Sequence,binding signal [E-score]
1,AACGTACA,0.185 ± 0.0191
2,ATGCCAAG,0.162 ± 0.0414
3,GCTACCCC,0.23 ± 0.0172
4,CACTTGTC,0.161 ± 0.0236
5,TCATAACA,0.23 ± 0.0137
6,AGACCCCA,0.175 ± 0.0169
7,CACTGCAC,0.223 ± 0.0117
8,GATTACCC,0.175 ± 0.0203
9,GTGCGTGA,0.163 ± 0.0169
10,TAGGTACA,0.179 ± 0.00841
11,GCGTGTCA,0.4332 ± 0.000573
12,CGGTGCAA,0.259 ± 0.00579
13,CACGAGTA,0.167 ± 0.0394
14,GGATACAC,0.424 ± 0.00693
15,CATGTGTC,0.19 ± 0.0338
16,ACTTGCAC,0.175 ± 0.00796
17,GGTATATA,0.1906 ± 0.000509
18,CACTCGGG,0.225 ± 0.016
19,CCCCCGTA,0.155 ± 0.0244
20,GGTCCGTA,0.189 ± 0.0444
21,CCCACTCC,0.159 ± 0.0222
22,AGCGTGTA,0.419 ± 0.0156
23,GGTGTTAC,0.474 ± 0.00578
24,AGTTGGGG,0.16 ± 0.00841
25,ACTCCACC,0.275 ± 0.00877

row,Sequence,binding signal [E-score]
1,ACACGAAT,0.31 ± 0.00916
2,CAGACACA,0.19 ± 0.0525
3,GGAACCCC,0.165 ± 0.0247
4,GTGTTAAA,0.403 ± 0.0279
5,ATTCGACA,0.163 ± 0.00531
6,CCCAGGTA,0.203 ± 0.0198
7,CACACGGA,0.253 ± 0.0652
8,CGTCACAC,0.288 ± 0.0273
9,GGCGTGTA,0.4378 ± 0.00204
10,GTGCGCAC,0.175 ± 0.0735
11,CACGTACG,0.167 ± 0.0161
12,CACCATTA,0.266 ± 0.00672
13,CCGAATAC,0.163 ± 0.00356
14,GGCACCCC,0.158 ± 0.0472
15,GAACCCCC,0.244 ± 0.0572
16,GAGTGTCA,0.45 ± 0.0122
17,CACGGGAC,0.163 ± 0.0415
18,CGGGGTCA,0.269 ± 0.0255
19,ACTATCGA,0.156 ± 0.0186
20,CGTATCCA,0.159 ± 0.0161
21,CGACACAC,0.345 ± 0.0318
22,CGGGTAAA,0.194 ± 0.0165
23,ACCTAGTG,0.232 ± 0.0203
24,TCGTGTCA,0.4434 ± 0.00419
25,CGCAACAC,0.366 ± 0.00704

row,Sequence,binding signal [E-score]
1,ACACGGAC,0.367 ± 0.00972
2,ATCCGACA,0.238 ± 0.04
3,GTGATACA,0.172 ± 0.0198
4,CGTATACA,0.241 ± 0.0194
5,ACTGACAC,0.4777 ± 0.00257
6,AGGGGGTA,0.358 ± 0.00366
7,ACACACTG,0.248 ± 0.0191
8,GGAGGGGA,0.158 ± 0.02
9,ACACGAGG,0.3796 ± 0.00182
10,GGTGCACA,0.268 ± 0.0361
11,ACCCTGGA,0.168 ± 0.028
12,CGATAACA,0.232 ± 0.018
13,AAACACTC,0.321 ± 0.0305
14,GTGTCAGA,0.4533 ± 0.00139
15,GGGAGTTA,0.2077 ± 0.00099
16,TCAGAACA,0.228 ± 0.00667
17,ACCCCATA,0.249 ± 0.00713
18,ACCTTGTA,0.203 ± 0.0145
19,GGAGTAAA,0.222 ± 0.0733
20,CACCCGGA,0.388 ± 0.0297
21,GTTAAGGA,0.163 ± 0.00211
22,GTGTTACA,0.4422 ± 0.00139
23,AGCACCAC,0.272 ± 0.00962
24,CGTGTTAA,0.391 ± 0.0262
25,CTCTTACA,0.183 ± 0.018

row,Sequence,binding signal [E-score]
1,ACACAGGG,0.158 ± 0.0633
2,AGACACTC,0.3634 ± 0.00141
3,CACCCTAG,0.3472 ± 0.00144
4,ATGGATAC,0.278 ± 0.0318
5,AGATGGTG,0.2726 ± 0.000212
6,CTGAACAC,0.4224 ± 0.00137
7,TGCGAACA,0.158 ± 0.012
8,AAGTGGTG,0.337 ± 0.0139
9,GTAAACAC,0.375 ± 0.00722
10,CATTTACA,0.267 ± 0.0374
11,ACACCGGG,0.4843 ± 0.00112
12,GCGTATCC,0.176 ± 0.00656
13,CAGTGTCG,0.444 ± 0.0154
14,ACACAATC,0.178 ± 0.0434
15,CTCCCCAA,0.28 ± 0.0223
16,CCCGCCCC,0.1792 ± 0.00129
17,CACGCGGG,0.241 ± 0.00761
18,GCGTACGC,0.235 ± 0.0141
19,CAAACCCC,0.197 ± 0.0505
20,CGGTGAGA,0.177 ± 0.0168
21,ACACTTCG,0.327 ± 0.0333
22,CACGCGTG,0.317 ± 0.0193
23,AGGCGTAC,0.221 ± 0.0327
24,TAGTGTCA,0.454 ± 0.00792
25,ATTTGACA,0.216 ± 0.00896

row,Sequence,binding signal [E-score]
1,AACACGTC,0.309 ± 0.0249
2,GCGGAGTA,0.241 ± 0.0385
3,GCGTACAC,0.4123 ± 0.00366
4,AATCGACA,0.173 ± 0.025
5,CCAATTTA,0.238 ± 0.0221
6,CCCCACAG,0.172 ± 0.025
7,CTCAGACA,0.189 ± 0.00366
8,CAGCACCA,0.182 ± 0.0218
9,GCGTGTGA,0.347 ± 0.0138
10,CAGGTACA,0.187 ± 0.0255
11,GAACACGC,0.393 ± 0.0119
12,CACCCGCC,0.339 ± 0.0104
13,GGGATACA,0.234 ± 0.00449
14,GGGTCAAC,0.223 ± 0.0249
15,GACACCCC,0.487 ± 0.00971
16,GGTGTACA,0.4817 ± 0.00156
17,ACCCGGGT,0.377 ± 0.0131
18,CGCGTACA,0.2538 ± 0.00208
19,ACAGAGGT,0.156 ± 0.00829
20,ACTACGTG,0.21 ± 0.0113
21,ACCCGGAT,0.301 ± 0.0466
22,CACACACA,0.184 ± 0.063
23,ACACGAGC,0.3292 ± 0.0011
24,CCCCTCCA,0.195 ± 0.0175
25,ACTGTGTG,0.177 ± 0.0389

row,Sequence,binding signal [E-score]
1,CACCGGAC,0.315 ± 0.0498
2,AACTACCC,0.151 ± 0.011
3,CGGAGTAA,0.266 ± 0.0379
4,CACACTAC,0.2973 ± 0.00215
5,CGGATCAC,0.174 ± 0.0108
6,CACCGCCC,0.3 ± 0.0125
7,ACGCGTCC,0.174 ± 0.00808
8,CGAGTCGA,0.151 ± 0.006
9,CACTAGGG,0.201 ± 0.0297
10,CTACACCC,0.4824 ± 0.00332
11,CACCCGCG,0.301 ± 0.00786
12,CCGAGTGA,0.156 ± 0.00131
13,TGGGGTAA,0.26 ± 0.0142
14,ACACTTGG,0.329 ± 0.018
15,GCACAACA,0.156 ± 0.0323
16,GGAGTACA,0.246 ± 0.013
17,CGTACACA,0.268 ± 0.0421
18,CACACCCG,0.423 ± 0.0208
19,GAGTGTAC,0.419 ± 0.00767
20,ACCTCTAC,0.151 ± 0.00402
21,GATACCAA,0.263 ± 0.0211
22,TGTGTCAA,0.303 ± 0.0203
23,CACGGGCG,0.204 ± 0.0346
24,GTGTGGTA,0.265 ± 0.00181
25,CACACGCG,0.296 ± 0.0321

row,Sequence,binding signal [E-score]
1,CACCGGGG,0.256 ± 0.0427
2,CGAAAACA,0.186 ± 0.0616
3,GATGATAC,0.242 ± 0.0302
4,ACACCACG,0.4775 ± 0.00181
5,CGACACGA,0.421 ± 0.0189
6,CAGACACC,0.456 ± 0.0151
7,ACGTGTTC,0.3144 ± 0.00304
8,AAGCGTGT,0.378 ± 0.00665
9,AAGAGGTG,0.368 ± 0.00802
10,GCTACCAC,0.181 ± 0.00856
11,CACGGCCC,0.215 ± 0.0365
12,ACACCCGA,0.457 ± 0.00947
13,CGGTGTCA,0.4918 ± 0.00175
14,CACCGCGG,0.3509 ± 0.00344
15,CACCGTAC,0.365 ± 0.0199
16,TACACACA,0.259 ± 0.0395
17,GCTGTGTA,0.223 ± 0.0192
18,CACCAGCC,0.239 ± 0.0131
19,ACTCCGAT,0.182 ± 0.0265
20,TGACACAA,0.298 ± 0.0424
21,AATGATCC,0.17 ± 0.0375
22,GCTTACAC,0.437 ± 0.0203
